The list is not random: actives were taken first. Their share in the collection is about 3.4%.
MITF primary: MITF inhibitors, primary screen, biochemical, AlphaScreen, human | Microphthalmia-associated transcription factor (Homo sapiens), O75030 | AlphaScreen MITF homodimerization, bead proximity signal | inhibition, % at 2.6 µM | 650,000 compounds, 0.91% hits; in the data active = inhibition above about 50%
TEAD-YAP block: TEAD-YAP interaction inhibition, primary screen, TEAD-YAP interaction inhibitor project, luminescence, HEK-TIYL cells; 640,000 compounds, 1.4% hits; inhibition, % at 9.12 µM; TEAD-Gal4/YAP UAS-luciferase luminescence; in the data active = inhibition above about 32%
FBW7 act: FBW7 E3 ligase activators, primary screen, biochemical, AlphaScreen, human | AID 1259310, 2017 | 650,000 compounds, 0.13% hits | normalized activity (activation), % at 26.1 µM | AlphaScreen FBW7–phospho-cyclin E peptide binding, activator screen; in the data active = normalized activity above about 1.9%;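 note: purified mutant Fbw7 with reduced substrate affinity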
Target sequence (Q969H0 whole entry, looked up): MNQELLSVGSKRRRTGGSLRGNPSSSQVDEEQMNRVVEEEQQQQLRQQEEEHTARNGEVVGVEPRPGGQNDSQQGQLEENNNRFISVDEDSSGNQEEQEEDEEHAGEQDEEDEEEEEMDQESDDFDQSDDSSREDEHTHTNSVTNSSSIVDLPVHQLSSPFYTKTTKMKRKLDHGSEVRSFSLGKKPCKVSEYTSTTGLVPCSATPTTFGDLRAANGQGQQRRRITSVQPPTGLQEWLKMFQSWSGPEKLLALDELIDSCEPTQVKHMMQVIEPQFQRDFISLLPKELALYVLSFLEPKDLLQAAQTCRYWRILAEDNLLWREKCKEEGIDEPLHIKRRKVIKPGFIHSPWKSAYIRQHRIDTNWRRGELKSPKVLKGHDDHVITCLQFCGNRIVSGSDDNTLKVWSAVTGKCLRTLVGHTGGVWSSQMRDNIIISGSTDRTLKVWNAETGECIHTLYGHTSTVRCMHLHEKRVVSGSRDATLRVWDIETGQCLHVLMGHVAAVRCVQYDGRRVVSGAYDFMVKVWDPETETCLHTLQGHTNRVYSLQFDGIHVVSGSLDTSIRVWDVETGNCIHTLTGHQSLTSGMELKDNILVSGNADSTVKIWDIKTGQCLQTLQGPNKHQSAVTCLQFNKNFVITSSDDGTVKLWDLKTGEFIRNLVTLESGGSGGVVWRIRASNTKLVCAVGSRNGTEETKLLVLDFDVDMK
GPR151 ag: activators of human GPR151, primary screen, cell-based, PathHunter beta-arrestin, luminescence. G-protein coupled receptor 151 (Homo sapiens), Q8TDV0. PathHunter beta-arrestin GPR151 cells. activation, % at 11.2 µM. 650,000 compounds, 1% hits. AID 1508602, 2020; in the data active = activation above about 4.9%
A number is an active result; i = inactive; nt = not tested or not shown.

SMILES	MITF primary	TEAD-YAP block	FBW7 act	GPR151 ag
C#CCN1C(=O)S/C(=C/c2cccc([N+](=O)[O-])c2O)C1=O	i	i	i	i
O=C(NCc1nnc(SCc2ccccc2F)o1)c1ccc(F)cc1	i	60.5	i	i
CC(C)n1cnc2c(Nc3ccc(N4CCOCC4)cc3)nc(-c3ccc(C(N)=O)cc3)nc21	i	32	i	i
CCOCc1cc(CN2CCN(c3ccccc3)CC2)c(O)c2ncccc12	95	59	i	i
O=C(Oc1cccc2ccccc12)N1CCN2C(=O)[C@@H]3CSCN3C(=O)[C@H]2C1	i	35	i	i
Cc1ccccc1-n1nc2c(c1NC(=O)c1c(F)cccc1F)CS(=O)(=O)C2	i	i	i	i
CCOC(=O)c1sc(N/N=C/c2ccccc2O)nc1C	i	49	i	i
Cc1ccc2nsnc2c1S(=O)(=O)Nc1ccc(C(=O)O)cc1	i	i	i	i
O=C(O)Cn1ncc2ccsc2c1=O	i	i	i	i
O=C1CCCC2=C1C(c1ccccc1Cl)NC(=S)N2 (configuration not stated)	i	i	i	i
CC(C)n1c(O)c(N=NC(=O)Cc2csc(N3CCOCC3)n2)c2ccccc21	i	82.3	i	i
FC(F)(F)c1cccc(CNc2ccnc(Nc3ccc(N4CCOCC4)cc3)n2)c1	i	64	i	i
CC1CCCCC1NC(=O)Cn1cc2c(n1)CCCC2 (configuration not stated)	i	i	i	i
COc1ccc(/C=C/C(=O)Nc2ccc(F)c(Cl)c2)cc1OC	i	i	i	i
COc1cc(Nc2cc(Nc3nccc4ccccc34)ncn2)cc(OC)c1OC	i	49	i	i
Cc1ncn(-c2ccc(Nc3nccc(-c4cccc(S(C)(=O)=O)c4)n3)cc2)n1	i	47	i	i
O=C(NCc1ccccc1Cl)c1cccnc1SCc1cccc(F)c1	i	i	i	i
COc1ccc2cc3c(N)nn(C(=O)c4cccc([N+](=O)[O-])c4)c3nc2c1	i	i	i	i
CCOc1cc(/C=C2/SC(=Nc3ccccc3)NC2=O)ccc1O	i	52	i	i
CSCCC(NCCC(O)c1ccccc1)C(=O)O (configuration not stated)	i	i	i	i
COc1cc(/C=N/NC(=O)Cc2csc(N3CCOCC3)n2)cc(OC)c1O	i	i	i	i
COc1ccc(CNS(=O)(=O)c2ccc(Br)cc2)cc1OC	i	i	i	i
CCCCOc1ccc(/C=C(\C#N)C(=O)NCc2cccs2)cc1	i	i	i	i
O=C(CSc1nc2[nH]ncc2c(=O)n1-c1ccccc1)Nc1ccc2c(c1)OCCO2	i	50	i	i
O=C(COC(=O)c1ccccc1[N+](=O)[O-])c1ccccc1Cl	i	33.9	i	i
SMILES	MITF primary	TEAD-YAP block	FBW7 act	GPR151 ag
CC1=CC(C)(C)N=C(Nc2nc(C)c3cc(C)cc(C)c3n2)N1	i	59	i	i
CC(=O)c1cccc(-c2nc(NCCO)c3ncn(C(C)C)c3n2)c1	i	55	i	i
Cc1ccc2nc(C)c(C(=O)NC(C)C)n2c1	i	i	1.9	i
CCOc1ccc(C(=O)CS(=O)(=O)c2ccc(C)cc2)cc1	i	i	i	i
O=c1cc2oc3cc(O)c(O)cc3c(-c3ccccc3[N+](=O)[O-])c-2cc1O	114	i	i	i
COc1cccc(CN2CCN(C3CCN(Cc4ccccc4)CC3)CC2)c1	i	i	i	i
O=C(c1ccco1)N1CCN(c2ncc(-c3ccccc3CO)n3ccnc23)CC1	i	i	6.7	i
Cc1ccc2nsnc2c1S(=O)(=O)Nc1ccc(I)cc1	i	54.5	i	i
CCCNc1nc(NCCN2CCOCC2)nc2c1ncn2-c1ccsc1	i	33.9	i	i
Brc1ccc(-c2cn3c4ccccc4nc3n2CCCNC2CCCCC2)cc1	i	i	6.2	i
CCN(CC)CCN1CCN(c2ccc3c(c2)CCC3)C1=O	i	i	i	i
CC(C)n1cnc2c(Nc3ccc(N4CCOCC4)cc3)nc(NC3CCN(Cc4ccccc4)CC3)nc21	i	i	i	i
CCC(=O)NCCc1c[nH]c2ccc(OC)cc12	i	i	i	i
Cc1ccc(NC(=O)CSc2ccc3ccccc3n2)c(C)c1	i	76	i	i
Cc1ccc(C(=O)NCCOc2ccccc2)cc1	i	73	i	i
CC(=O)c1cccc(-c2nc(NCCN(C(C)C)C(C)C)c3ncn(-c4ccsc4)c3n2)c1	i	49	i	i
Cc1nc([N+](=O)[O-])c(SCC#N)n1Cc1ccccc1	i	i	i	i
COc1cccc(C(=O)Nc2ccc3oc(-c4cccc5ccccc45)nc3c2)c1	i	i	i	i
Cc1ccc(-c2n[nH]c3c2C(c2ccccc2F)N(c2ccccc2)C3=O)cc1 (configuration not stated)	i	48	i	i
Cc1ccc(N2C(=O)c3cccc(N)c3C2=O)c(C)c1	i	33	i	i
Cc1ccccc1NC(=O)c1sc2nc3c(cc2c1N)C(=O)CCC3	i	39.0	i	i
CCOc1ccc(N/C=C/C(=O)c2ccco2)c([N+](=O)[O-])c1	i	i	i	i
COc1ccccc1C(NC(=O)C(C)C)c1ccc2cccnc2c1O (configuration not stated)	i	73	i	i
COc1cccc(N2C[C@@H]3C[C@@H](c4cnn(-c5ccccc5)c4)N4CCC[C@@]34C2=O)c1	i	37	i	i
COc1ccc(/C=C/C(=O)Nc2nc(CN3CCc4ccccc4C3)cs2)cc1OC	i	45	i	i
SMILES	MITF primary	TEAD-YAP block	FBW7 act	GPR151 ag
O=C(N/N=C\c1ccc(O)cc1O)C(=O)N/N=C/c1ccc(O)cc1O	68.8	i	i	i
N/C(=N\OC(=O)c1cccc(Cl)c1)c1ccccn1	i	49	i	i
O=Cc1ccccc1S(=O)(=O)c1ccccc1	i	i	i	i
O=C(Nc1ccccc1C(=O)N1CCOCC1)c1cccc(I)c1	i	i	i	i
CCOc1ccc(C(=O)CSCCC(=O)O)cc1	i	34.7	i	i
Cc1c(Cl)cccc1NC(=O)CSC1=C(C#N)C(c2ccco2)C2=C(CCCC2=O)N1 (configuration not stated)	i	38	i	i
CNC(=S)NNP1(=O)C=C(c2ccccc2)OC(c2ccccc2)=C1	i	i	i	i
Cc1ccc2nc(C(F)(F)F)c(C(=O)N(C)CC3OCCO3)n2c1	i	i	i	i
CCN(CC)C(=O)C1CCCN(c2nc(N)c3ncn(-c4ccsc4)c3n2)C1 (configuration not stated)	i	51	i	i
COc1ccc2[nH]c(=O)c(=O)[nH]c2c1	i	i	i	i
CCN(CC)CCCCCCNc1cc(OC)cc2c(C)ccnc12	nt	nt	nt	i
O=C(NCc1cccc(Oc2ccc(F)cc2)c1)c1cccnc1	i	i	i	i
O=[N+]([O-])c1ccc(Sc2nnnn2-c2ccccc2)c([N+](=O)[O-])c1	i	i	i	i

Screening data: PubChem, The Scripps Research Institute Molecular Screening Center
